Sampled rows, rich in hits. Any-hit rate of the full collection: about 3.4%.
pPAFAH FP inh: pPAFAH (human) enzyme inhibition | Q13093 | recombinant pPAFAH, FP-rhodamine probe fluorescence polarization | inhibition, % at 3.39 µM | hit rate 1.5% among 330,000 | AID 463082;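 active = inhibition above the mean inhibition across the screen plus 3 SD, cut at about 25% in these data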;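 note: inhibitors block binding of the rhodamine activity-based probe so polarization drops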
PAFAH2 inh: inhibitors of human PAFAH2; Q99487; inhibition, % at 3.39 µM; recombinant PAFAH2, FP-rhodamine activity probe, fluorescence polarization; hit rate 0.99% among 340,000;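 active = inhibition above the mean over all tested compounds plus 3 SD, cut at about 30% in these data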;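 note: inhibitors block probe labeling of enzyme so polarization drops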
PP5 inh: PP5 (human) phosphatase inhibition; AID 1987; hit rate 0.18% among 320,000; purified PP5c, OMFP substrate fluorescence; inhibition, % at 6.7 µM; P53041;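 active = inhibition above the campaign's mean inhibition across all tested compounds plus 3 SD, cut at about 9.5% in these data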
PP1 counter: counter-screen for PP5 inhibitors: inhibitors of human PP1-alpha; P62136; purified PP1alpha, OMFP fluorescence; inhibition, % at 6.7 µM; hit rate 0.9% among 320,000; AID 2235;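 active = inhibition above the mean inhibition of all tested compounds plus 3 SD, computed separately for each screening campaign, cut at about 15% in these data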
Target sequence (P62136 whole entry, looked up): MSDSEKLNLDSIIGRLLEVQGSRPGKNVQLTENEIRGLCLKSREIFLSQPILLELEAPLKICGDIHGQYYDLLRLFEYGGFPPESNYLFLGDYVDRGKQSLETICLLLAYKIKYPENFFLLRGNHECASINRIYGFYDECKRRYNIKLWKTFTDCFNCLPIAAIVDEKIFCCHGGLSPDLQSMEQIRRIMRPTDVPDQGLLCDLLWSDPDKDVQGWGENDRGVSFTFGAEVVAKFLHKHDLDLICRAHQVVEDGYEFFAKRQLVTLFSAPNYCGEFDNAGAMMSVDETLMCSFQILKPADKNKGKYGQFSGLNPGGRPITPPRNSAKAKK
PAFAH1B3 FP inh: inhibitors of human PAFAH1B3; Q15102; recombinant PAFAH1B3, FP-rhodamine probe, fluorescence polarization; inhibition, % at 3.39 µM; hit rate 0.28% among 340,000; AID 492972;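 active = inhibition above the screen-wide average of all tested compounds plus 3 SD, cut at about 25% in these data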
Target sequence (Q15102 whole entry, looked up): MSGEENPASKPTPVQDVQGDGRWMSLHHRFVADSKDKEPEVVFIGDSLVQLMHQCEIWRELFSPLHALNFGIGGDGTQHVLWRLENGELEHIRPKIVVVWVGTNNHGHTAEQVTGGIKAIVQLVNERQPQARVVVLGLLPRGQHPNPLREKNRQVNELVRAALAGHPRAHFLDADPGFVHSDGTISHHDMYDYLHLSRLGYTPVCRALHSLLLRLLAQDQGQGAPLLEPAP
PAFAH1B2 inh: PAFAH1B2 (human) inhibition | P68402 | recombinant PAFAH1B2, FP-rhodamine activity probe, fluorescence polarization | inhibition, % at 3.39 µM | hit rate 1.2% among 340,000 | AID 492953;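 active = inhibition above the mean of all tested compounds plus 3 SD, cut at about 24% in these data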
Each line names hits and unclear results; the compound was inactive in the other large screens.

C=CCOc1ccc(C2OC34CCCCC3C(C#N)(C#N)C2(C#N)C(=N)O4)cc1 (configuration not stated)	PAFAH2 inh 56.2, PAFAH1B3 FP inh 50.9, PAFAH1B2 inh 42.3
Cc1ccc(N(CC(=O)N2CCCCCC2)S(=O)(=O)c2ccccc2)cc1	none
O=C(OCCc1ccccc1)c1cc(O)c(O)c(O)c1	PAFAH1B2 inh 55
COC(=O)c1ccc(C2C(C(=O)c3cc4ccccc4o3)=C(O)C(=O)N2c2cc(C)on2)cc1 (configuration not stated)	PP1 counter 26.6
CCC(C)(C)C1CCC2(CC1)NC(=O)N(CC(=O)N1CCN(C(=O)c3ccco3)CC1)C2=O (configuration not stated)	PAFAH1B2 inh 25
Cc1ccc(/C=N/Nc2nncc(-c3ccccc3)n2)o1	none (no result: PAFAH2 inh, PAFAH1B3 FP inh, PAFAH1B2 inh)
COc1ccc(OC)c(NC(=O)CSc2nnc(CNC(=O)COc3ccc(Cl)cc3)o2)c1	PAFAH1B2 inh 27.6
O=C(CN1C(=O)NC2(CCCc3ccccc32)C1=O)NCc1cccs1 (configuration not stated)	none
Cc1ccc(Cl)cc1N1CCN(C(=O)CSc2ccsc2[N+](=O)[O-])CC1	PP1 counter 17.2
O=C(C(=Cc1ccccc1)CN1CCCCC1)c1ccccc1	none (no result: pPAFAH FP inh, PP5 inh, PP1 counter)
O=S(=O)(Nc1ccc(Cc2ccncc2)cc1)c1ccc(Cl)c(Cl)c1	pPAFAH FP inh 25
CCC1(c2ccccc2)NC(=O)N(CC(=O)Nc2cccnc2Cl)C1=O (configuration not stated)	none
C=CCn1c(=O)/c(=C/c2ccc(Cl)cc2)s/c1=C(\C#N)c1nnc2n1CCCCC2	none (no result: pPAFAH FP inh, PP5 inh, PP1 counter)
CNC(=S)N(CCN(C)C)Cc1cc2cc3c(cc2[nH]c1=O)OCO3	none
CCN(CC)CCN(C(=O)Cn1nnc(-c2ccc(C)o2)n1)C(C(=O)NC1CCCC1)c1ccc(F)cc1 (configuration not stated)	none (no result: pPAFAH FP inh, PP5 inh, PP1 counter)
CCCCn1c(N)c(N(C(=O)CSc2nnc(C)n2-c2ccccc2)C2CCCC2)c(=O)[nH]c1=O	none
O=C(COc1ccccc1)Nc1nnc(-c2ccc(Cl)cc2)o1	PP1 counter 17.2
OCCC1CN(Cc2c(F)cccc2Cl)CCN1C1CCCCC1 (configuration not stated)	pPAFAH FP inh 32
COc1cc([N+](=O)[O-])ccc1NC(=O)N1CCCCCC1	none
CC(=O)c1ccc(NC(=O)COC(=O)Cc2ccsc2)cc1	none (no result: PP5 inh, PP1 counter)
CCOc1cc(/C=N/N=C2/NC(=O)C(CC(=O)O)S2)ccc1OCc1ccc(Cl)cc1 (configuration not stated)	pPAFAH FP inh 24.6
CC(CCc1ccccc1)NC(=O)COC(=O)C1=COCCO1 (configuration not stated)	none
Cc1cc(-c2csc(N)n2)c(C)n1-c1ccc(Cl)c(Cl)c1	PP1 counter 17
O=C(N/N=C/c1ccc(O)cc1O)c1ccc(CN2C(=O)c3cccc4cccc2c34)cc1	pPAFAH FP inh 30, PAFAH2 inh 39, PAFAH1B3 FP inh 35, PAFAH1B2 inh 43
Cc1ccc(-c2cc(C(=O)NCc3ccco3)c3ccccc3n2)o1	PP1 counter 15
Cc1ccc(-c2c(C(=O)N(C)Cc3ccccc3)oc(=O)c3ccccc23)cc1	none
COc1ccc(OC)c(-n2c(N)c(C(=O)NCC3CCCO3)c3nc4ccccc4nc32)c1 (configuration not stated)	none (no result: pPAFAH FP inh, PP5 inh, PP1 counter)
COC(=O)CCC(=O)OC1(C)C(=O)C2=CN(Cc3ccco3)C(c3ccc(OC)cc3)=CC2=C(Br)C1=O (configuration not stated)	pPAFAH FP inh 24.9 (no result: PAFAH2 inh, PAFAH1B3 FP inh, PAFAH1B2 inh)
N#Cc1c(NC(=O)Cn2cnc3ccccc3c2=O)oc(-c2ccccc2)c1-c1ccccc1	PAFAH1B2 inh 29.1
COc1ccc(C(=O)OCC(=O)Nc2ccc(OC(F)F)cc2)c(OC)c1	pPAFAH FP inh 32.9, PAFAH2 inh 67.8
CCOC(=O)c1nc(Nc2cc(C)cc(C)c2)c2ccccc2n1	none
COc1ccc(/C=C/C(=O)OCc2cc(=O)n3c(n2)sc2ccccc23)cc1	none
CS(=O)(=O)Nc1ccccc1C(=O)Nc1cc(Cl)cc(Cl)c1	pPAFAH FP inh 27.8
N#C/C(=C/c1ccc(O)c(O)c1)C(=O)NCc1ccc(Cl)cc1	pPAFAH FP inh 30, PAFAH2 inh 35, PAFAH1B2 inh 53
CC(=O)c1ccc(NC(=O)CN2CCCCCC2)cc1	none
CC1(CCC(=O)N2CCCC(Nc3ccc(F)cc3)C2)CC1 (configuration not stated)	PAFAH1B2 inh 29
C=CCN1C(=O)c2ccc(C(=O)OCC(=O)N3CCN(c4ccccc4)CC3)cc2C1=O	none
Cc1cccc(-n2ccc(=O)c(C(=O)Nc3ccc(S(=O)(=O)Nc4nccs4)cc3)n2)c1	none
COc1ccc(CC(=O)OCC(=O)NCc2ccc3c(c2)OCO3)cc1OC	none (no result: PP5 inh, PP1 counter)
Cc1ccc(SCc2cn3c(C)csc3n2)cc1	PAFAH1B2 inh 53
CC1(C)Cc2c(C#N)c(N3CCN(C(=O)c4ccccc4Cl)CC3)nc(-c3ccco3)c2CS1	pPAFAH FP inh 34.4, PP1 counter 17.4
O=c1cc(-c2ccccc2)[nH]n1-c1ccc([N+](=O)[O-])cc1	PP1 counter 16
COc1cc(C2C(C(=O)c3cc4ccccc4o3)=C(O)C(=O)N2c2cc(C)on2)cc(OC)c1OC (configuration not stated)	PP1 counter 17.2
Cc1ccccc1C(OCC(O)CN1CCN(CCO)CC1)c1ccccc1 (configuration not stated)	none
N#CC1(NC(=O)COC(=O)C2=COCCO2)CCCCC1	PAFAH2 inh 92.2, PAFAH1B3 FP inh 32.5
COc1ccccc1N(C)S(=O)(=O)c1ccc(C(=O)Nc2cc(OC)c(OC)c(OC)c2)cc1	none (no result: pPAFAH FP inh, PP5 inh, PP1 counter)
C[C@@H]1CN(C(=O)c2ccc(OC3CCN(S(=O)(=O)N(C)C)CC3)cc2)C[C@H](C)O1	none
Cc1ccc(C(=O)N2CCCCC2)cc1S(=O)(=O)N1CCOCC1	none
CNc1nc(NCCOC23CC4CC(CC(C4)C2)C3)nc(OCC(F)(F)F)n1	PAFAH1B2 inh 31.3
COc1cc(OC)cc(C(=O)N[C@H](C(=O)Nc2cc(F)ccc2C)C(C)C)c1	none
CCc1ccc(NC(=O)c2noc3c2CCCCC3)cc1	none
COc1ccc(CNS(=O)(=O)c2ccc3c(c2)N(C(C)=O)CCO3)cc1	none
C=CCN(CC=C)CCCOc1ccc(Br)cc1Cl	none
Oc1ccc(Cc2ccc(Cl)cc2)c(O)c1	PAFAH1B2 inh 71.6
CN(C)c1ccc([C@@H]2[C@@H]([N+](=O)[O-])[C@H]3C=Cc4ccccc4N3[C@H]2C(=O)c2ccc(Cl)cc2)cc1	PP1 counter 16
CC(C)N(Cc1ccccc1)S(=O)(=O)c1ccc2c(c1)NC(=O)CO2	none
